Laboratory results published in the supplement of paper PMC3334620.
Whole data set: some 33,000 sequences, median “E-score (-0.5 to 0.5)” near -0.012, cut for the highest 2% near 0.29. The list comes from a sample in which the highest values are over-represented; it also holds similar and randomly drawn sequences.

The sequences below were run against T1, Ybr033w (UniProt P38073) (assay: PBM E-score (8-mer binding enrichment) (E-score (-0.5 to 0.5)); higher = stronger / more preferred TF binding). Settings: protein concentration: 200 nM; construct: GST-full length.
T1 sequence: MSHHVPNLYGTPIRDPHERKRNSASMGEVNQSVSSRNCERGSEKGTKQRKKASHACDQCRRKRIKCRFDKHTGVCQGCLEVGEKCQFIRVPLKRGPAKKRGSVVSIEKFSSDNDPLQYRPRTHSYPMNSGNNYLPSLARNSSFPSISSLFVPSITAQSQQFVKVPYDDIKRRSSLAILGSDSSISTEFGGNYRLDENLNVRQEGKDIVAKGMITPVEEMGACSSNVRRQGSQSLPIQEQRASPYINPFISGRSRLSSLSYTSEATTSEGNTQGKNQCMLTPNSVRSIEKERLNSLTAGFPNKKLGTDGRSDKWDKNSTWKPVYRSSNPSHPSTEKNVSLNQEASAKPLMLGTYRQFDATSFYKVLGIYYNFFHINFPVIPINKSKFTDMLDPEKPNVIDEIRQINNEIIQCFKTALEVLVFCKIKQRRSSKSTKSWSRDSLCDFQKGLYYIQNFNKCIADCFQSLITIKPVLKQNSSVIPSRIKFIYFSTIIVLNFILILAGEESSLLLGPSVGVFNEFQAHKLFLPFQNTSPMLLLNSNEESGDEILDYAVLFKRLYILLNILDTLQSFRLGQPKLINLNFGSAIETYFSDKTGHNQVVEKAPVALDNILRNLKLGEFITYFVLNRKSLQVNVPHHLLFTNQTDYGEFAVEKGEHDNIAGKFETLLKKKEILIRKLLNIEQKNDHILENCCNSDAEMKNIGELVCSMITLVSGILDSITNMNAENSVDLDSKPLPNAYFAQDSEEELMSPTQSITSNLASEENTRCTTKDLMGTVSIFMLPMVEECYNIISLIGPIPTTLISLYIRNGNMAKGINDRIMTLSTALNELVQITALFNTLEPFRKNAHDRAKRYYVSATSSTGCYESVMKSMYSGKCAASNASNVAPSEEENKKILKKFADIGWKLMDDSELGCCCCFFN
Summary of the method: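 PURExpress in vitro transcription/translation supplied GST-tagged yeast transcription factors, either full-length or DNA-binding domain. Applied at about 100-200 nM to universal all-10-mer Agilent arrays double-stranded by primer extension, the bound protein was detected with fluorescent anti-GST. E-scores, modified Wilcoxon-Mann-Whitney statistics, were given by the Universal PBM Analysis Suite to ungapped eight-base words pooled with their reverse complements after masliner normalisation.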

Sequence | PBM E-score
ATAATCAT | 0.292
GCTACAAC | 0.0399
CCGGAACG | -0.0381
AATATTAT | 0.335
AAAGCTAG | 0.103
ATATTTAA | 0.372
TCGTTGAA | 0.122
CTAATATA | 0.297
AAACTTCA | 0.293
AGGTAGTC | -0.165
AATTAACC | 0.158
AATTTAAT | 0.319
ACATCGCT | -0.101
ATATTTCC | 0.349
ATTACTGA | 0.169
GTGTATTA | 0.28
AGAGTAAG | 0.126
CCATTAGA | -0.14
ATGATTTA | 0.253
AAATTACT | 0.333
GCTGCCCA | -0.153
GCGGGAAA | 0.128

Sequence | PBM E-score
GCGGATTA | 0.285
GACATCAA | 0.0415
ATTAATGA | 0.354
ATTTACAC | 0.00495
ACCATCAT | 0.0599
ACTCAGAA | 0.11
AGTCCAAC | -0.12
TCTGGGAA | -0.0142
AGCAGGAA | 0.0849
CGAGAGAC | -0.188
CAGAGTAA | -0.0159
AGGCAAAA | 0.222
ATAAACAC | 0.241
TATTTTAA | 0.26
ATTAATGC | 0.22
CAATGAAC | 0.00305
AATTATTC | 0.423
AGTGGTTC | 0.00899
ATTAAATA | 0.33
AACAAACC | 0.105
ACGCGACT | -0.174
GTTAACAA | 0.0731

Sequence | PBM E-score
CCAGATTC | -0.16
CCTGCCAG | -0.2
AGGAATTA | 0.223
GTTCCTAA | 0.125
ATATAAAT | 0.34
CATAATCC | 0.0679
CGCTCCTA | -0.101
GGGGAACA | 0.00453
ATCGTTTC | 0.184
AATTTTGC | 0.142
TCGGAAAA | 0.424
AATCTGGG | 0.00147
GACTCTAC | -0.261
AATATGAG | 0.245
ACCGACCT | -0.172
CTTTAAAA | 0.2
AAATATTC | 0.37
ATAATACA | 0.305
CGATCAAC | -0.144
AAAAAGTC | 0.22
ATCTTTAA | 0.299
CTTGGCTC | -0.146

Sequence | PBM E-score
GTTAAATA | 0.278
ACTAACCC | 0.0277
GGAAAATA | 0.414
ATTTCCGG | 0.298
AAATTTCC | 0.258
AATAGGGG | -0.0543
CGTGGAAA | 0.182
ACATAGCG | 0.0674
AATATATT | 0.411
GCGGAAAA | 0.396
CGAGTGCC | -0.198
AACTTAAA | 0.237
ACGGGCTA | -0.252
ACAAGTAT | 0.249
CGGCCATA | -0.17
CAATAATA | 0.292
CGTCTTCC | -0.215
AAATTGAC | 0.108
CGTCTGGC | 0.0541
AAAAACAT | 0.21
ACGAATAC | 0.0881
ATTCTCCA | 0.175
